# Tested on: VDR:RXRa (NR concentration 270 nM, RXRa partner concentration 90 nM)
# Experiment: PBM binding z-score (relative to random genomic background probes); higher = stronger binding; sequences stand for … in GC…GCGATTGACAGCGTAGAATGAAGG
# Procedure: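 Protein-binding microarray (Agilent 4x180K custom design, double-stranded 60-nt probes: 5' GC cap, 34-nt variable region, 24-nt constant primer region; full probe sequence given). Purified or IVT nuclear receptor:RXRα heterodimers (3:1 NR:RXRα, mostly 270:90 nM) or homodimers were incubated for 1 h in PBS with 2% milk and no ligand, then detected with Alexa488 antibodies. Fluorescence from o1-orientation probes (~5 replicates averaged) was converted to z-scores against 500 random hg19 background probes. Variable regions are seed direct-repeat (DR0–DR5) sites, all their single-nucleotide variants and half-site ablations.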
row,Sequence,PBM binding z-score
1,GCATATCGGTAATACAAGGTGAAAGTCCGATTGT,0.0318
2,ACAGACAGGTAAGTGAAGGTAACTCAGCTGGACG,-0.31
3,ATATGTAGGTGATCGGGTCATTCAGTTTGCGCAT,4.74
4,GGAACGAGGGCATTCGAGTTTATAGCATGGCGAT,5.31
5,CCTTATGGGTCAAGGTTATAGCACGGGTGGTACG,2.45
6,CCGACTGGGGCATAAGGTTACCATCAGCCAGCCC,-0.0341
7,ATACCAAGGTGATCGTGAGGTCGTTGGTACTAAC,3.09
8,ACTTACGGGTAAACGAGGTTATAGCACGCGTATA,4.1
9,TAGCCTAGGTCAGATCGGGCCAGTGTACGCTATA,0.494
10,GCTATTAATTGAAAGGGCAACCGAATGATTCTCG,0.257
11,TAACCTAGGTCATTCAGGGGCCAGTATAGAAAGC,4.03
12,AGGCAAAGTTCACTAGGTAACGTAAGATTCAGCT,3.88
13,CCGACTGGGGCATAAGGTTTCCATAAGCCAGCCC,-0.182
14,TATACAGGGTCAAAGGCCAGGGTACGAATGTCGA,4.93
15,TCATATAGCTAAATGCTAGGTGAAAGTCCGATCT,0.429
16,GCTATTAGTTGAAAGGGCAACTGAATGATTCTCG,0.488
17,TCATATAGGTAATACAGGCGAAAGTCGGCATCTA,0.97
18,TCTATTAGTTGAAGGGCAACCGTCGAGTCCGTTT,0.884
19,CGTACTAGGTCAAGGACAGTGAATCTCCGCACGC,1.33
20,ATCGAAAGGTCGACGAGGTGAGGATACACCGTTT,5.19

row,Sequence,PBM binding z-score
1,ACCGACAGGTGAGTGAAGGTAACTCAGCTGGACG,-0.484
2,AGTCAAAGTTCACTAGGTACCGTAAGATTCAGCT,4.35
3,CTCGAAAGGTCGGTTGAGGTGAGTACACGGATAA,2.84
4,CAGCCTAGGTCAGGGCCGGTATAGGAGGAACGTT,0.178
5,CCTACTGGGCTATTCAGAGGTCATTGATCATATG,3.57
6,CCGACTGGGGAAGAAAGGTTACCATACCATCCGG,0.522
7,ACTAGTTGGTCAGCTGAGGTCTCACACAATTCGG,0.0458
8,CGAACTAAGTCAGAACAGGACAGTGAAGGATGAT,-0.25
9,CCGACTGGGGCTAGGTTACCATAACGCACAGCCA,-0.65
10,CCGGCTAGGTCAATGGTCAGCTAAAGCAGCTCGC,0.907
11,ACTATTAGTTGACTCAGGGCAACCGATACGACGC,0.825
12,CCTTACGGGTCACTGACAGTTTATAGCATTTGGA,4.21
13,AGTCAAAGTTCACTAGGTAACGTAGGATTCAGCT,3.71
14,GCAGACAGGTGAAACGCAGGGAACTCAGGGTGGC,-0.604
15,AGAATGACGTTATTAAGATCAGGGAATTGCGGTC,-0.00436
16,GATACAGGGTCAAGGCCAGTGTACGCGTATTGAT,4.28
17,ATCTCTAGGTAAAGATAGTTCAGTGATTGCAAAT,1.07
18,CCTACTGGGCCAAGGGCATTGATCAGTCAAAGCA,-0.469
19,CGTCAAAGTTCAACTCAGGTAACGTAAAGCACGC,4.45
20,CCAGACAGGTGAGAAGATAACTCAGCCTCGATTA,0.035

# Reference: the supplement of paper PMC6555819
